Assay [1] is described as follows: compound effects on lung adenocarcinoma cell viability – A549, calcein-AM fluorescence, 48 h, basal, profiling panel (AID 1162). Further: test concentration not given here. The note with it: higher = more signal.
A short description of assay [2]: compound effects on differentiated 3T3-L1 adipocyte viability – cell-based, 3T3-L1 adipocytes, calcein-AM fluorescence, 48 h, basal, profiling panel (AID 1163). Further: test concentration not given here. The conditions noted are these: 3T3-L1 adipocytes viability, higher = more signal.
Assay [3] in a line: compound effects on hepatocellular carcinoma cell viability – HepG2, calcein-AM fluorescence, 48 h, basal, profiling panel (AID 1164). Further: test concentration not given here. The conditions noted are these: higher = more signal.
Assay [4] in a line: compound effects on multiple myeloma cell viability – MM1S, calcein-AM fluorescence, 48 h, basal, profiling panel (AID 1165). Further: test concentration not given here. The conditions noted are these: higher = more signal.
The nature of assay [5]: calcein-AM signal in unstimulated myeloma cells – cell-based, calcein-AM fluorescence, 48 h, PK04 Diversity Set, profiling panel (AID 1166).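 Further: cells grown under basal conditions without added stimulus; test concentration not given here.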 The note with it: RPMI8226 myeloma viability, higher = more signal.
A short description of assay [6]: JC-1 mitochondrial signal, unstimulated HepG2 cells – cell-based, JC-1 fluorescence, 24 h, 100 nL compound, profiling panel (AID 1167). Further: test concentration not given here. The conditions noted are these: HepG2 mitochondrial potential, higher = more signal.
A short description of assay [7]: JC-1 mitochondrial signal, unstimulated adipocytes – cell-based, JC-1 fluorescence, 3T3-L1 adipocytes, 24 h, 100 nL compound, profiling panel (AID 1168). Further: test concentration not given here. The conditions noted are these: JC-1 mitochondrial fluorescence, higher = more signal, called active from +8 up or from −8 down.
Assay [8] can be described thus: JC-1 mitochondrial signal, unstimulated myeloma cells – cell-based, JC-1 fluorescence, RPMI8226, 24 h, 100 nL compound, profiling panel (AID 1169). Further: test concentration not given here. The note with it: JC-1 mitochondrial potential fluorescence, higher = more signal.
Assay [9] can be described thus: JC-1 mitochondrial signal, unstimulated MM1S myeloma – cell-based, JC-1 fluorescence, 24 h, 100 nL compound, profiling panel (AID 1170). Further: test concentration not given here. The conditions noted are these: MM1S mitochondrial potential, higher = more signal.
The nature of assay [10]: resazurin metabolic signal in A549 cells – cell-based, resazurin fluorescence, 24 h, PK04 Diversity Set, profiling panel (AID 1171). Further: test concentration not given here. The conditions noted are these: A549 viability, higher = more signal, called active from +8 up or from −8 down. A general note: The colour change of resazurin is a common sign of viable cells or microbes.
A short description of assay [11]: resazurin metabolic signal in HepG2 cells – cell-based, resazurin fluorescence, 24 h, PK04 Diversity Set, profiling panel (AID 1172). Further: test concentration not given here. The conditions noted are these: HepG2 viability, higher = more signal.
Assay [12] is described as follows: budding yeast growth changes without added modifier – OD600, strain BY4716, 24 h, basal condition, primary screen (AID 1173). The conditions noted are these: S. cerevisiae BY4716 growth, OD600, 24 h; higher = more signal, called active from +8 up or from −8 down.
Assay [13] in a line: viability profiling in MM1S myeloma cells – cell-based, resazurin fluorescence, basal, 24 h, PK04 Diversity Set, profiling panel (AID 1174). Further: test concentration not given here. The note with it: higher = more signal, called active from +8 up or from −8 down.
Assay [14] has as its target Dihydroorotate dehydrogenase (quinone), mitochondrial (Plasmodium falciparum (isolate 3D7)) (UniProt Q08210). In words: inhibition of P. falciparum DHODH – biochemical, C-terminal His tag, absorbance 600 nm, primary screen (AID 1175).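 Further: recombinant parasite enzyme with a five histidine tag at its C terminus; test concentration not given here.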 The note with it: PfDHODH enzyme, DCIP absorbance 600 nm; higher = more signal, called active from +8 up or from −8 down.
The nature of assay [15]: inhibition of PAO1 biofilm formation – strain PAO1, LB-PBS medium, absorbance 600 nm, primary screen (AID 1176). Further: test concentration not given here. The note with it: P. aeruginosa PAO1 growth/biofilm, A600, 12 h; higher = more signal.
A short description of assay [16]: growth modulation of vineyard yeast isolate – strain RM11-1a, OD600, basal, 24 h, primary screen (AID 1177).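 Further: cultures grown under basal conditions with no added stressor; test concentration not given here.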 The note with it: S. cerevisiae RM11-1a growth, OD600, 24 h; higher = more signal, called active from +8 up or from −8 down.
The nature of assay [17]: growth of efflux-deficient E. coli DRC39 – strain DRC39, OD650, 24 h, E. coli filamentation inducers, primary screen (AID 1178).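 Further: growth measured as culture turbidity by optical density at 650 nm; test concentration not given here.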 The note with it: E. coli DRC39 acrAB, higher = more signal, called active from +8 up or from −8 down.
Assay [18] in a line: growth of efflux-deficient E. coli DRC39 – strain DRC39, OD650, 48 h, E. coli filamentation inducers, primary screen (AID 1179).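 Further: screen aims at cell division blockers that make cells filament.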 The conditions noted are these: E. coli DRC39 delta-acrAB growth, higher = more signal, called active from +8 up or from −8 down.
Assay [19] in a line: viability profiling in RPMI8226 myeloma cells – cell-based, resazurin fluorescence, basal, 24 h, PK04 Diversity Set, profiling panel (AID 1180).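 Further: RPMI8826 multiple myeloma cell line at 5000 cells per well; test concentration not given here.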 The note with it: higher = more signal.
The target of assay [20] is E3 ubiquitin-protein ligase XIAP (Homo sapiens) (UniProt P98170). In words: small molecules binding XIAP protein – biophysical, small-molecule microarray, fluorescence 635 nm, primary screen (AID 1181).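 Further: score merges 667 nm emission and signal to noise over triplicate slides.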 The conditions noted are these: higher = more signal.

Z-score and composite z-score data for nine compounds are collected here from PubChem BioAssay.

The source made the active and inactive calls. Unless noted, how the calls were made is not given here.

E3 ubiquitin-protein ligase XIAP (Homo sapiens), sequence (P98170 whole entry, looked up): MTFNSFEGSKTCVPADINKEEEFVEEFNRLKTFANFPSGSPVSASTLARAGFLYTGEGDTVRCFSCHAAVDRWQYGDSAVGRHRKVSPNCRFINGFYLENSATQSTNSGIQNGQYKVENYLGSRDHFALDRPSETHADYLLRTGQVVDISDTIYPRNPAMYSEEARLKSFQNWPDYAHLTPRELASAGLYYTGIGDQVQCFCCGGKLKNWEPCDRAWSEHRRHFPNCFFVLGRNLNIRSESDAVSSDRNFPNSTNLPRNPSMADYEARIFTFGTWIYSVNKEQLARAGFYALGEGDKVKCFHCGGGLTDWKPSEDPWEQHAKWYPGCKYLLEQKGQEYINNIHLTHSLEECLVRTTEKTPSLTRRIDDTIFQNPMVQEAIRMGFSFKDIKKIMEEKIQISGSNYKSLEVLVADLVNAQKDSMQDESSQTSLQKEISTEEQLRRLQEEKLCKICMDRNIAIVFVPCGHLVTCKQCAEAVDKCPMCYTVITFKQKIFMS
Dihydroorotate dehydrogenase (quinone), mitochondrial (Plasmodium falciparum (isolate 3D7)), sequence (Q08210 whole entry, looked up): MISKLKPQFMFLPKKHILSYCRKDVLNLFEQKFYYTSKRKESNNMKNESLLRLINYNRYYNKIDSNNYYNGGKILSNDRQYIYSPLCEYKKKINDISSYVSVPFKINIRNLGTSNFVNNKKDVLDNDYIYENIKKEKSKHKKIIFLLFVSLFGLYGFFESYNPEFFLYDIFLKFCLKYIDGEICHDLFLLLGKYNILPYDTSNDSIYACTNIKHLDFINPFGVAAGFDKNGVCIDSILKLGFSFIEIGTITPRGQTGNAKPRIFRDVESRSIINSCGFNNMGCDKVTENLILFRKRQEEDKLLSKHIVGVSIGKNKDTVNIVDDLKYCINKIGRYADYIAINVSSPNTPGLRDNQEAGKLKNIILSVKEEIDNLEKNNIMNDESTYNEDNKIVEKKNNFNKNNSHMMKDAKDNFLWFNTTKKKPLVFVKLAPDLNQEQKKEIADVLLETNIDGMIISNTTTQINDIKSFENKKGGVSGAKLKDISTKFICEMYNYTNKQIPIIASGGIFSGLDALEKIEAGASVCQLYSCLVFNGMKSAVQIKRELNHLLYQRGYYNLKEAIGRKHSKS

Consider `C=CCC(OC(C)=O)[C@@H]1[C@@H](N(Cc2ccc(-c3ccccc3)cc2)C(=O)c2ccc(-c3ccccc3)cc2)c2cc(OCCCO)ccc2N1C(=O)Cc1ccc(OC)cc1` (stereo not given in full), for which the z-score in assay [1] was -0.111; in assay [2], 0.6; in assay [3], 0.551; in [4], -0.769; in assay [5], -0.904; in [6] it was 0.424. Also, the z-score in assay [7] is -0.972 (inactive); in assay [8], -0.0615; in assay [9], -0.142; in assay [10], 0.78 (inactive); in [11] it was -0.149; in assay [12], 0.335 (inactive). Besides, the z-score is 0.108 (inactive) in assay [13]; 0.0429 (inactive) in assay [15]; -1.14 (inactive) in assay [16]; -0.0223 (inactive) in [17]; 0.185 (inactive) in [18]; 0.202 in assay [19]. Further, the composite z-score in assay [14] is -0.979 (inactive); in [20] it was -0.0596.

For the compound `O=C1C[C@@](C(=O)NCCN2CCOCC2)(c2ccc([N+](=O)[O-])cc2)[C@@H](c2ccc(CO)cc2)N1C1CCCCC1`, the z-score in [1] is 1.16; in assay [2] it was 0.936; in [3], 0.339; in assay [4], 0.324; in [5], 0.633; in assay [6], 0.899. Besides, the z-score in assay [7] is 0.295 (inactive); in assay [8], 0.36; in assay [9], 1.22; in assay [10], 0.981 (inactive); in assay [11], -0.0886; in assay [12] it was -0.359 (inactive). In addition, the z-score in assay [13] was 0.836 (inactive); in assay [15], 0.292 (inactive); in assay [16], -0.206 (inactive); in assay [17], 0.497 (inactive); in [18], 0.274 (inactive); in assay [19], 0.906. Besides, the composite z-score was 0.231 (inactive) in [14] and -0.142 in assay [20].

As for `COc1ccc(CCN2C(=O)[C@@]3(c4ccc([N+](=O)[O-])cc4)CC(=O)N(CC45CC6CC(CC(C6)C4)C5)[C@@H]3c3ccc(CO)cc32)cc1`, the z-score was 1.44 in assay [1]; 0.0861 in assay [2]; 0.71 in assay [3]; 0.0097 in assay [4]; -0.346 in [5]; 0.0982 in assay [6]. Moreover, the z-score in assay [7] is 0.0691 (inactive); in assay [8], -0.0825; in assay [9] it was 0.997; in assay [10], 0.616 (inactive); in [11], 0.214; in assay [12], -0.12 (inactive). The z-score is 0.954 (inactive) in assay [13]; 0.298 (inactive) in [15]; -0.16 (inactive) in [16]; 0.307 (inactive) in assay [17]; 0.241 (inactive) in [18]; 0.325 in assay [19]. Besides, the results for the composite z-score in [14] and in assay [20] were -25.3 (active) and 0.0325, respectively.

As for `O=C1OCCC/C=C\[C@H]2OC34C=CCN(CCN5CCOCC5)C(=O)[C@H]3N(CCCCCO)C(=O)[C@@H]4C12` (stereo not given in full), the z-score was 0.739 in [1]; 0.216 in assay [2]; -0.123 in assay [3]; 1.1 in assay [4]; -0.0521 in assay [5]; -1.04 in assay [6]. Also, the z-score is 0.348 (inactive) in assay [7]; 0.329 in [8]; -0.102 in assay [9]; -0.254 (inactive) in assay [10]; -0.567 in assay [11]; -0.0575 (inactive) in assay [12]. The z-score is -0.193 (inactive) in assay [13]; -0.0432 (inactive) in assay [15]; -0.634 (inactive) in [16]; 0.157 (inactive) in assay [17]; 0.0435 (inactive) in [18]; 0.0501 in assay [19]. For the same compound, the values for the composite z-score in assay [14] and in assay [20] were 0.286 (inactive) and -0.124, respectively.

For the compound `COC(=O)c1ccc(C#CC(NP(=O)(c2ccccc2)c2ccccc2)c2ccccc2)cc1` (stereo not given), the z-score in assay [1] was -0.341; in assay [2], -0.0724; in assay [3], 0.428; in [4], -3.15; in assay [5] it was -3.5; in [6], -0.798. The z-score in assay [7] was -0.174 (inactive); in assay [8] it was -0.352; in assay [9], -1.3; in assay [10] it was -0.491 (inactive); in assay [11], -0.0848; in assay [12], 0.441 (inactive). In addition, the z-score is 0.693 (inactive) in assay [13]; 0.231 (inactive) in assay [15]; 0.919 (inactive) in [16]; 0.37 (inactive) in assay [17]; 0.369 (inactive) in assay [18]; 1.26 in assay [19]. The composite z-score in assay [14] is -3.37 (inactive); in assay [20], 0.063.

Regarding `C=CCC(OC(C)=O)[C@@H]1[C@@H](N(Cc2cccc3ccccc23)C(=O)Cc2ccc(F)cc2)c2cc(OCCCO)ccc2N1C(=O)Cc1ccc2ccccc2c1` (stereo not given in full), the z-score in [1] was 0.677; in [2], -0.399; in [3], 0.607; in assay [4], 0.853; in assay [5], -0.538; in [6], 1.72. In addition, the z-score in assay [7] is 0.38 (inactive); in assay [8], -0.0877; in assay [9] it was -0.24; in assay [10], 0.775 (inactive); in [11], 0.549; in assay [12], 0.595 (inactive). In addition, the z-score in assay [13] is 0.295 (inactive); in assay [15], 0.195 (inactive); in assay [16] it was 0.0764 (inactive); in assay [17], -0.283 (inactive); in [18] it was 0.4 (inactive); in assay [19] it was -1.29. For the same compound, the composite z-score in assay [14] is -0.373 (inactive); in [20] it was -0.0332.

Consider `O=C(N1CCCCC1)[C@@]1(CCS(=O)(=O)c2ccccc2)N=C(c2ccc(OCCCO)cc2)O[C@H]1c1ccccc1`, for which the z-score in assay [1] was -1.35; in [2], 1; in assay [3], -1.12; in [4], -2.25; in assay [5], -3.55; in [6], 2. In addition, the z-score was -0.751 (inactive) in [7]; -0.72 in assay [8]; -2.09 in assay [9]; -0.908 (inactive) in assay [10]; 0.233 in [11]; 0.0247 (inactive) in assay [12]. The z-score in assay [13] is -2.91 (inactive); in assay [15], -1.01 (inactive); in assay [16], 0.0929 (inactive); in [17], 1.33 (inactive); in assay [18], 0.561 (inactive); in assay [19] it was -2.78. Moreover, the composite z-score in assay [14] was 1.05 (inactive); in assay [20], 0.198.

On to `O=C(NCc1ccccc1)[C@@]1(Cc2ccccc2)COC(c2ccc(OCCCO)cc2)=N1`, for which the z-score is -1.65 in assay [1]; -2.05 in [2]; -2.78 in assay [3]; -3.58 in assay [4]; -3.06 in [5]; -2.97 in assay [6]. Besides, the z-score in assay [7] is 0.558 (inactive); in assay [8] it was -1.06; in assay [9] it was -2.9; in [10] it was -2.77 (inactive); in [11], -2.41; in [12] it was 0.0178 (inactive). The z-score in [13] is -6.53 (inactive); in [15], 0.162 (inactive); in assay [16], 3.65 (inactive); in assay [17] it was 0.11 (inactive); in assay [18], -0.762 (inactive); in [19], -5.69. For the same compound, the composite z-score in assay [14] was 1.1 (inactive); in assay [20], -0.217.

Regarding `COc1cc(Cc2cc3c(c(CCc4ccccc4)n2)[Si](C(C)C)(C(C)C)OC3)cc(OC)c1OC`, the z-score was 0.557 in [1]; -1.22 in assay [2]; -0.202 in [3]; -2.17 in assay [4]; -4.13 in [5]; 0.756 in assay [6]. Further, the z-score in assay [7] was -0.411 (inactive); in assay [8], -0.799; in [9] it was -0.234; in assay [10], 2.12 (inactive); in assay [11], 1.47; in assay [12], -0.0438 (inactive). In addition, the z-score was 0.273 (inactive) in assay [13]; 0.726 (inactive) in assay [15]; 0.404 (inactive) in assay [16]; -0.171 (inactive) in [17]; 0.365 (inactive) in [18]; 0.815 in assay [19]. Besides, the composite z-score was -0.606 (inactive) in assay [14] and 0.107 in assay [20].
